Laboratory results from PubChem BioAssay (NCI).
This is part of a sample that, as a whole, favours compounds with a hit. Of some 83,000 tested, about 20% had one in any assay.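 Single-concentration screen, 48 h exposure, 96-well plates. Endpoint: percent growth. Below 10 = active.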 The source made the active and inactive calls.

System: MALME-3M melanoma
Assay: NCI-60 one-dose screen, 48 h (100 = growth as untreated, 0 = no growth, -100 = all killed)
Conditions: 10 µM

SMILES	growth
CC(=O)OC1CC2C(C)(C)OC3CC(=O)OCC32C2CCC3(C)C(=CCC3c3ccoc3)C12C (stereo not given)	85.2% (inactive)
CCC(O)CC(CC)CO (stereo not given)	128% (inactive)
CC(=Nc1ccccc1)C1=C(O)C(Cc2cccc(F)c2)NC1=O (stereo not given)	39.8% (inactive)
Cc1c(O)cccc1O	156% (inactive)
CC1CCCCN1C(=S)Nc1ccc(S(=O)(=O)N2CCCCC2)cc1 (stereo not given)	130% (inactive)
C=C1CC/C=C(\C)C(=O)C[C@@H]2[C@@H]1CC2(C)C	103% (inactive)
N#C/C(=C\c1cc(O)c(O)c(O)c1)C(N)=O	115% (inactive)
C#CCSc1nnnn1-c1ccc(Br)c(C)c1	112% (inactive)
Brc1cnc2ccccc2c1	94.6% (inactive)
O=C1C=C(O)C(=O)C=C1O	144% (inactive)
COC(=O)Nc1nc2ccc(C(=O)c3ccc(F)cc3)cc2[nH]1	57.5% (inactive)
CCOC(=O)C1=C(C)NC(=O)NC1c1cccs1 (stereo not given)	110% (inactive)
CCOC(=O)Nc1cc2c(c(N)n1)N=C(c1ccccc1)CO2	64.8% (inactive)
COC(=O)c1cccnc1	112% (inactive)
O=[N+]([O-])c1cccc(C(F)(F)F)c1	135% (inactive)
CC(=O)Cc1ccc(-c2ccccc2)cc1	77.1% (inactive)
Cc1ccc(C(=O)NC2c3ccccc3Oc3ccccc32)cc1	53.2% (inactive)
CC1(c2ccccc2)NC(=O)NC1=O (stereo not given)	113% (inactive)
COc1cc2c3c(n(C)c(=O)c2cc1OC)-c1cc2c(cc1C3=O)OCO2	81.6% (inactive)
O=[N+]([O-])c1ccc(-c2ncc(-c3ccc(Br)cc3)o2)cc1	125% (inactive)
